Test results published in PubChem BioAssay AID1159580 (chemical genetic matrix, 2015).
The campaign covered roughly 5,500 compounds. About 2,000 (36%) were called active. Not shown: some 18% with an inconclusive outcome. This is one part of the list. Unmarked numbers belong to inactive results. Rule as the data show it: active = normalized growth mostly below about 0.91 (no sharp cut-off); inconclusive = no clear call, values can overlap the other calls; inactive = mostly above about 0.92.

Assay: chemical genetic growth profiling, strain panel (AID 1159580);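 also: tested at 20 µM; growth read once vehicle control cultures reached saturation at 30 °C; 1 = growth at the plate median or of vehicle wells; lower values mean less growth of the strain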
Details: growth OD

CCOC(=O)CCCCCCCCCCCCC1C=CCC1 (centres undefined)
normalized growth (S. cerevisiae deletion strains, locus YJR066W, strain TOR1, stronger effect = lower value): 0.902
normalized growth (S. cerevisiae deletion strains, locus YJR075W, strain HOC1, stronger effect = lower value): 0.062 (active)
normalized growth (S. cerevisiae deletion strains, locus YKL009W, strain mrt4, stronger effect = lower value): 0.729 (active)
normalized growth (S. cerevisiae deletion strains, locus YKL068W, stronger effect = lower value): 0.984
normalized growth (S. cerevisiae deletion strains, locus YKL085W, strain MDH1 (second series), stronger effect = lower value): 0.627 (active)
normalized growth (S. cerevisiae deletion strains, locus YKL085W, strain MDH1, stronger effect = lower value): 0.627 (active)
normalized growth (S. cerevisiae deletion strains, locus YKL160W, strain elf1, stronger effect = lower value): 1
normalized growth (S. cerevisiae deletion strains, locus YKR001C, strain vps1, stronger effect = lower value): 0.0645 (active)
normalized growth (S. cerevisiae deletion strains, locus YKR026C, strain gcn3, stronger effect = lower value): 0.975
normalized growth (S. cerevisiae deletion strains, locus YKR091W, strain srl3, stronger effect = lower value): 0.983
normalized growth (S. cerevisiae deletion strains, locus YLL001W, strain dnm1, stronger effect = lower value): 1
normalized growth (S. cerevisiae deletion strains, locus YLL026W, stronger effect = lower value): 0.961
normalized growth (S. cerevisiae deletion strains, locus YLL041C, strain sdh2, stronger effect = lower value): 0.992
normalized growth (S. cerevisiae deletion strains, locus YLR027C, strain aat2, stronger effect = lower value): 0.973
normalized growth (S. cerevisiae deletion strains, locus YLR039C, strain RIC1, stronger effect = lower value): 0.0918 (active)
normalized growth (S. cerevisiae deletion strains, locus YLR058C, strain SHM2, stronger effect = lower value): 0.0501 (active)
normalized growth (S. cerevisiae deletion strains, locus YLR102C, strain apc9, stronger effect = lower value): 0.0639 (active)
normalized growth (S. cerevisiae deletion strains, locus YLR113W, strain HOG1, stronger effect = lower value): 1.01
normalized growth (S. cerevisiae deletion strains, locus YLR221C, strain rsa3, stronger effect = lower value): 0.938
normalized growth (S. cerevisiae deletion strains, locus YLR258W, strain gsy2, stronger effect = lower value): 0.946
normalized growth (S. cerevisiae deletion strains, locus YLR262C, strain YPT6 (second series), stronger effect = lower value): 0.942
normalized growth (S. cerevisiae deletion strains, locus YLR262C, strain YPT6, stronger effect = lower value): 0.102 (active)
normalized growth (S. cerevisiae deletion strains, locus YLR268W, strain sec22, stronger effect = lower value): 0.0626 (active)
normalized growth (S. cerevisiae deletion strains, locus YLR320W, strain mms22, stronger effect = lower value): 0.808 (active)
normalized growth (S. cerevisiae deletion strains, locus YLR330W, strain CHS5, stronger effect = lower value): 0.0514 (active)
normalized growth (S. cerevisiae deletion strains, locus YLR342W, strain FKS1 (second series), stronger effect = lower value): 0.0786 (active)
normalized growth (S. cerevisiae deletion strains, locus YLR342W, strain FKS1, stronger effect = lower value): 0.954
normalized growth (S. cerevisiae deletion strains, locus YLR357W, strain rsc2, stronger effect = lower value): 1
normalized growth (S. cerevisiae deletion strains, locus YLR370C, strain arc18, stronger effect = lower value): 0.994
normalized growth (S. cerevisiae deletion strains, locus YLR371W, strain rom2, stronger effect = lower value): 0.0661 (active)
normalized growth (S. cerevisiae deletion strains, locus YLR384C, strain iki3, stronger effect = lower value): 0.965
normalized growth (S. cerevisiae deletion strains, locus YLR418C, strain cdc73, stronger effect = lower value): 0.0873 (active)
normalized growth (S. cerevisiae deletion strains, locus YML016C, strain PPZ1, stronger effect = lower value): 0.0464 (active)
normalized growth (S. cerevisiae deletion strains, locus YML032C, strain rad52, stronger effect = lower value): 0.0734 (active)
normalized growth (S. cerevisiae deletion strains, locus YML120C, strain ndi1, stronger effect = lower value): 0.994
normalized growth (S. cerevisiae deletion strains, locus YML124C, strain tub3, stronger effect = lower value): 0.063 (active)
normalized growth (S. cerevisiae deletion strains, locus YMR058W, strain fet3, stronger effect = lower value): 0.991
normalized growth (S. cerevisiae deletion strains, locus YMR078C, strain ctf18, stronger effect = lower value): 0.0817 (active)
normalized growth (S. cerevisiae deletion strains, locus YMR125W, strain sto1, stronger effect = lower value): 0.951
normalized growth (S. cerevisiae deletion strains, locus YMR129W, stronger effect = lower value): 0.993
normalized growth (S. cerevisiae deletion strains, locus YMR205C, strain PFK2, stronger effect = lower value): 0.864 (active)
normalized growth (S. cerevisiae deletion strains, locus YMR223W, strain ubp8, stronger effect = lower value): 0.0615 (active)
normalized growth (S. cerevisiae deletion strains, locus YMR231W, strain pep5, stronger effect = lower value): 0.971
normalized growth (S. cerevisiae deletion strains, locus YMR307W, strain GAS1, stronger effect = lower value): 0.12 (active)
normalized growth (S. cerevisiae deletion strains, locus YNL067W, strain RPL9B, stronger effect = lower value): 0.0497 (active)
normalized growth (S. cerevisiae deletion strains, locus YNL071W, strain lat1, stronger effect = lower value): 0.808 (active)
normalized growth (S. cerevisiae deletion strains, locus YNL128W, strain TEP1, stronger effect = lower value): 0.0632 (active)
normalized growth (S. cerevisiae deletion strains, locus YNL153C, strain GIM3, stronger effect = lower value): 0.0549 (active)
normalized growth (S. cerevisiae deletion strains, locus YNL183C, strain NPR1, stronger effect = lower value): 0.893
normalized growth (S. cerevisiae deletion strains, locus YNL209W, strain ssb2, stronger effect = lower value): 0.982
normalized growth (S. cerevisiae deletion strains, locus YNL233W, strain BNI4, stronger effect = lower value): 0.0592 (active)
normalized growth (S. cerevisiae deletion strains, locus YNL248C, strain rpa49, stronger effect = lower value): 1.01
normalized growth (S. cerevisiae deletion strains, locus YNL250W, strain rad50, stronger effect = lower value): 0.848 (active)
normalized growth (S. cerevisiae deletion strains, locus YNL271C, strain bni1, stronger effect = lower value): 0.146 (active)
normalized growth (S. cerevisiae deletion strains, locus YNL298W, strain CLA4, stronger effect = lower value): 0.0648 (active)
normalized growth (S. cerevisiae deletion strains, locus YNL307C, strain MCK1, stronger effect = lower value): 0.0657 (active)
normalized growth (S. cerevisiae deletion strains, locus YNL322C, strain KRE1 (second series), stronger effect = lower value): 0.998
normalized growth (S. cerevisiae deletion strains, locus YNL322C, strain KRE1, stronger effect = lower value): 0.047 (active)
normalized growth (S. cerevisiae deletion strains, locus YNR049C, strain mso1, stronger effect = lower value): 0.987
normalized growth (S. cerevisiae deletion strains, locus YNR052C, strain pop2, stronger effect = lower value): 0.0632 (active)
normalized growth (S. cerevisiae deletion strains, locus YOL006C, strain TOP1, stronger effect = lower value): 0.119 (active)
normalized growth (S. cerevisiae deletion strains, locus YOL012C, strain htz1): 0.179 (active)
normalized growth (S. cerevisiae deletion strains, locus YOL147C, strain pex11, stronger effect = lower value): 0.0616 (active)
normalized growth (S. cerevisiae deletion strains, locus YOR001W, strain rrp6, stronger effect = lower value): 1
normalized growth (S. cerevisiae deletion strains, locus YOR061W, strain CKA2, stronger effect = lower value): 0.0461 (active)
normalized growth (S. cerevisiae deletion strains, locus YOR069W, strain VPS5, stronger effect = lower value): 0.0484 (active)
normalized growth (S. cerevisiae deletion strains, locus YOR070C, strain gyp1, stronger effect = lower value): 0.962
normalized growth (S. cerevisiae deletion strains, locus YOR080W, strain dia2, stronger effect = lower value): 0.99
normalized growth (S. cerevisiae deletion strains, locus YOR083W, strain WHI5, stronger effect = lower value): 1
normalized growth (S. cerevisiae deletion strains, locus YOR106W, strain vam3, stronger effect = lower value): 0.976
normalized growth (S. cerevisiae deletion strains, locus YOR136W, strain idh2, stronger effect = lower value): 0.0725 (active)
normalized growth (S. cerevisiae deletion strains, locus YOR144C, strain elg1, stronger effect = lower value): 0.0688 (active)
normalized growth (S. cerevisiae deletion strains, locus YOR184W, strain ser1, stronger effect = lower value): 0.0609 (active)
normalized growth (S. cerevisiae deletion strains, locus YOR231W, strain MKK1, stronger effect = lower value): 0.984
normalized growth (S. cerevisiae deletion strains, locus YOR265W, strain rbl2, stronger effect = lower value): 0.982
normalized growth (S. cerevisiae deletion strains, locus YOR270C, strain vph1, stronger effect = lower value): 1.01
normalized growth (S. cerevisiae deletion strains, locus YOR290C, strain snf2, stronger effect = lower value): 0.962
normalized growth (S. cerevisiae deletion strains, locus YOR316C, strain cot1, stronger effect = lower value): 0.0601 (active)
normalized growth (S. cerevisiae deletion strains, locus YPL051W, strain arl3, stronger effect = lower value): 0.989
normalized growth (S. cerevisiae deletion strains, locus YPL078C, strain atp4, stronger effect = lower value): 0.979
normalized growth (S. cerevisiae deletion strains, locus YPL106C, strain sse1, stronger effect = lower value): 1.12
normalized growth (S. cerevisiae deletion strains, locus YPL240C, strain hsp82, stronger effect = lower value): 0.988
normalized growth (S. cerevisiae deletion strains, locus YPL256C, strain CLN2, stronger effect = lower value): 1.03
normalized growth (S. cerevisiae deletion strains, locus YPR119W, strain clb2, stronger effect = lower value): 0.0692 (active)
normalized growth (S. cerevisiae deletion strains, locus YPR141C, strain kar3, stronger effect = lower value): 0.99
normalized growth (S. cerevisiae deletion strains, locus YPR163C, strain tif3, stronger effect = lower value): 0.0692 (active)
normalized growth (S. cerevisiae deletion strains, locus YPR167C, strain met16, stronger effect = lower value): 0.0627 (active)
normalized growth (S. cerevisiae deletion strains, strain wtn01, stronger effect = lower value): 0.0688 (active)
normalized growth (S. cerevisiae strains, strain wild type, stronger effect = lower value): 0.0499 (active)
